Records with an inconclusive call do not appear. Values without a mark were called inactive. Calls of active or inactive are those of the source. Calls come from the whole dose curve; as a rule, active = well fitted inhibition curve with a large enough effect; inconclusive = small, poorly fitted or top-dose-only effect; inactive = flat fitted curve, though single readings scatter.
The molecules below were run on KB-3-1 (assay: Cytotoxic Profiling of Annotated Libraries Using Quantitative High-Throughput Screening (AID 1296008; note: nearly all actives have a fitted effect of over 60% in size)). Settings: Five cell lines viability, CellTiter-Glo ATP luminescence, 48-72 h; max response: stronger effect = lower value.
Summary of the method: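 Compounds were pin-transferred onto cells and incubated 48 or 72 hr at 37 degree Celsius, 95% humidity. CellTiter-Glo was added, plates sat 10 min at room temperature, then ATP-coupled luminescence was imaged as the viability read-out.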
% is set by controls: 0 for no effect and ±100 for the full control effect; potency is the fitted concentration of half-maximal effect.

Structure (SMILES)	max response [%]	outcome	Potency
CC1=C(CCC(C)CC(=O)O)[C@@]2(C)CCCC(C)(C)C2CC1=O (some centres not stated)	-1.22	–	–
O=C1CCC=CC1(O)C(=O)OCc1ccccc1O[C@@H]1O[C@H](CO)[C@@H](O)[C@H](O)[C@H]1O (some centres not stated)	-1.56	–	–
COc1ccc(CCO[C@@H]2O[C@H](CO[C@@H]3OC[C@H](O)[C@H](O)[C@H]3O)[C@@H](O)[C@H](O)[C@H]2O)cc1	4	–	–
C[C@@H]1O[C@@H](O[C@H]2[C@H](O)[C@@H](O)[C@H](OC3CCC4(C)C5CCC(C)(C(CO)OC6OC(CO)C(O)C(O)C6O)CC5=CCC4C3(C)C)O[C@@H]2CO)[C@H](O)[C@H](O)[C@H]1O (some centres not stated)	0.989	–	–
COc1cc(O)cc(C)c1C(=O)O[C@H]1[C@@H](OC(C)=O)[C@H](n2ccc(=O)[nH]c2=O)O[C@@H]1CO	7.29	–	–
CC12CCC(OC3OC(CO)C(O)C(OC4OC(CO)C(O)C(O)C4O)C3O)CC1CCC1C2CCC2(C)/C(=C3/COC(=O)C3)CCC12O (configuration not stated)	-0.791	–	–
C[C@@H]1O[C@@H](O[C@H]2[C@@H](OC(=O)[C@]34CCC(C)(C)CC3C3=CCC5[C@@]6(C)C[C@H](O)[C@H](O[C@@H]7O[C@H](C(=O)O)[C@@H](O)[C@H](O)[C@H]7O)[C@@](C)(C(=O)O)C6CC[C@@]5(C)[C@]3(C)CC4)OC[C@H](O)[C@@H]2O)[C@H](O)[C@H](O)[C@H]1O[C@@H]1OC[C@@H](O)[C@H](O)[C@H]1O (some centres not stated)	–	inactive	–
CC1(C(=O)O)CCCC2(C)C3=CCC4CC3(CCC12)CC4CO (configuration not stated)	2.22	–	–
COc1cc2c(cc1OC)[C@@H]1[C@H](O)[C@@H](OC)C=C3CCN(C2)[C@H]31	–	–	7.18 µM (active)
CC(=O)OC[C@]12[C@H](OC(C)=O)C(=O)[C@@H]3[C@@H](OC(C)=O)[C@@]14O[C@@]3(C)COC(=O)c1cccnc1[C@@H](C)[C@H](C)C(=O)O[C@@H]([C@H](O)[C@@H]2OC(C)=O)[C@]4(C)O	-8.82	–	–
COC(=O)Cc1cc2c(c([N+](=O)[O-])c1)N(C(=O)CC[C@H](N)C(=O)O)CC2	7.29	–	–
O=C(NCc1cccc(O)c1)c1cc2cc(F)ccc2[nH]1	-5.86	–	–
Cc1ccc(F)cc1C(=O)Nc1ccc(C(=O)N2Cc3cccn3Cc3ccccc32)c(Cl)c1	-16	–	–
COc1ccc([C@@H]2OC[C@H]3[C@@H]2CO[C@@H]3c2ccc(OC3OC(CO)C(O)C(O)C3O)c(OC)c2)cc1OC (some centres not stated)	8.67	–	–
C/C=C/c1ccc2c(c1)[C@@H](C)[C@H](c1ccc(O)cc1)O2	-2.15	–	–
C=C1C(=O)OC2CC3(C)C(CC12)C(C)=CC(O)C3OC(C)=O (configuration not stated)	–	inactive	–
CCCOC(c1cc2nccc(C(=O)O)c2[nH]1)c1ccccc1Cl (configuration not stated)	–	inactive	–
CC(=O)O[C@]1(C(C)=O)CC[C@H]2[C@@H]3C[C@H](C)C4=CC(=O)C=C[C@]4(C)[C@@]3(F)[C@@H](O)C[C@@]21C	–	inactive	–
CC(C)CNCc1ccc(-c2ccccc2S(=O)(=O)N2CCCC2)cc1	-1.28	–	–
OC[C@H]1O[C@@H](Oc2ccccc2)[C@H](O)[C@@H](O)[C@@H]1O	–	inactive	–
OCC1OC(Oc2cc(O)cc(/C=C/c3ccc(O)cc3)c2)C(O)C(O)C1O (configuration not stated)	5.61	–	–
C/C1=C\CC[C@]2(C)O[C@@H]2[C@H](O)[C@H](C(C)C)[C@H](OC(=O)/C=C/c2ccccc2)C1	-3.73	–	–
CC1=CC2C(CC1OC1OC(CO)C(O)C(O)C1O)C(C)CC(=O)C2C(C)C (configuration not stated)	–	inactive	–
COC(=O)c1ccc(OC(CO)C(O)c2ccc(O)c(OC)c2)c(OC)c1 (configuration not stated)	-5.47	–	–
COc1ccc(/C=C/C(=O)O[C@@H]2[C@@H](O)[C@H](C)O[C@@H](O[C@H]3[C@@H]4C=CO[C@@H](O[C@H]5O[C@@H](CO)[C@H](O)[C@@H](O)[C@@H]5O)[C@@H]4[C@@]4(CO)O[C@@H]34)[C@@H]2OC(C)=O)cc1	9.04	–	–
COc1cc2c(cc1OC)CC(=O)N(CCCNC[C@H]1Cc3cc(OC)c(OC)cc31)CC2	–	inactive	–
COC1CC(OC2CCC3(C)C(=CCC4C3C(OC(C)=O)C(OC(=O)/C=C/c3ccccc3)C3(C)C(C(C)O)CCC43O)C2)OC(C)C1OC1CC(OC)C(OC2OC(C)C(OC3OC(CO)C(O)C(O)C3O)C(OC)C2O)C(C)O1 (configuration not stated)	-1.59	–	–

From PubChem BioAssay (NCATS)
